# Source: PubChem BioAssay (National Center for Advancing Translational Sciences (NCATS))
# DT40 TDP1 CPT = DT40-hTDP1 cell growth loss with CPT; Potency, µM (doses to about 46.2 µM), hits mostly inhibitors; AID 686979; 420,000 tested, 12% active; chicken DT40 Tdp1-/-;hTDP1 cells + 20 nM CPT, ATP luminescence, 48 h; note: nearly all actives have a fitted effect of over 55% in size
#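 Chicken DT40 Tdp1-/- cells stably complemented with human TDP1 were seeded at 400 cells/well in medium containing 20 nM camptothecin, exposed to pin-transferred compounds, and grown at 37 °C for at least 48 hr. Viability was read as ATP luminescence.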
# RORg inh = ROR gamma (mouse) transcription inhibition. P51450. Drosophila S2 Gal4-RORgamma UAS-luciferase reporter, 20 h. Potency, µM (top dose mostly 53.6 µM), hits mostly inhibitors. 310,000 tested, 5.4% active. AID 2551; note: nearly all actives have a fitted effect of over 60% in size
#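 In this cell-based reporter format, copper sulfate (700 uM final) drives Gal4–ROR gamma fusion expression from a metallothionein promoter in Drosophila Schneider cells; compounds preincubated 1 hr, reporter read after 20 hr at ambient temperature.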
# ELG1 repair inh = inhibitors of ELG1-dependent DNA repair in HEK293T cells | HEK293T ELG1-luciferase reporter, luminescence, 16 h; DNA damage induced by 5-fluorouridine | Potency, µM (top dose mostly 46.1 µM), usual class: inhibitors | 330,000 tested, 2.3% active; note: nearly all actives have a fitted effect of over 55% in size
#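 Reporter activity after DNA damage by 5-fluorouridine is monitored. Compound-treated cells incubate 16 hr at 37 °C, then ONE-Glo is added for 30 min before luminescence reading.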
# VP16 counter = inhibits Gal4-VP16 luciferase reporter, ROR gamma counter-screen. Potency, µM (doses to about 53.6 µM), most hits filed as inhibitors. Drosophila S2 Gal4-VP16 UAS-luciferase, luminescence, 20 h. 310,000 tested, 3.5% active. AID 2546;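 note: Gal4-VP16 expression switched on by copper sulfate through the metallothionein promoter; nearly all actives have a fitted effect of over 50% in size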
# DT40 TDP1 no CPT = qHTS for Inhibitors of human tyrosyl-DNA phosphodiesterase 1 (TDP1): qHTS in cells in absence of CPT; DT40 Tdp1-/- hTDP1 cells, no CPT, ATP luminescence, 48 h; 420,000 tested, 15% active; Potency, µM (doses to about 46.2 µM), most hits filed as inhibitors; AID 686978, 2013; note: nearly all actives have a fitted effect of over 55% in size
#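 Growth kinetics read by CellTiter-Glo luminescence after ≥48 hr at 37 °C. Cells: DT40 Tdp1-/- stably carrying human TDP1, 400 per well, compound exposure in the absence of CPT (DMSO vehicle).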
# ALOX12 inh = ALOX12 (human) lipoxygenase inhibition; P18054; purified 12hLO, xylenol orange hydroperoxide absorbance; Potency, µM (highest dose often 108 µM), most hits filed as inhibitors; 580,000 tested, 1.1% active; AID 1671190
# Target sequence (P18054 whole entry, looked up): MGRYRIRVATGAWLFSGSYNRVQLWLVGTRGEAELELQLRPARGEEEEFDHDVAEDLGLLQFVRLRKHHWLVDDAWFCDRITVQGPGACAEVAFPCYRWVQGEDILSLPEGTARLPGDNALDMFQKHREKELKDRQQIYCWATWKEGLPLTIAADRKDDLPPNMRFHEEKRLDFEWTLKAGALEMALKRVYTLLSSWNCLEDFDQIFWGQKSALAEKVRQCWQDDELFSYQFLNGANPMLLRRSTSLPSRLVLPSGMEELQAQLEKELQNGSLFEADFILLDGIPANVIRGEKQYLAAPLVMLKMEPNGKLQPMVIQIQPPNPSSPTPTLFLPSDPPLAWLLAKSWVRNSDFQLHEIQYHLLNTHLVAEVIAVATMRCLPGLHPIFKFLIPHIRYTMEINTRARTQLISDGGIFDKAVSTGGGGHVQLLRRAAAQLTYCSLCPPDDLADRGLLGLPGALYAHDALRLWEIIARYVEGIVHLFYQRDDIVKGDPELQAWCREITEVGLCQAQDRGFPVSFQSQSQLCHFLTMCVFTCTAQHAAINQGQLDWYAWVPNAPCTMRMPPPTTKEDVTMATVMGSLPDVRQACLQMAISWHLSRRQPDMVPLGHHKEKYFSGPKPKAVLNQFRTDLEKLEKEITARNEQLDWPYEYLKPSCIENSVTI
#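 Purified human 12hLO (150 nM final) in 25 mM Hepes, 0.01% Triton X-100, pH 7.0 was preincubated 15 min at room temperature with compound. Then 40 uM arachidonic acid was added, 30 min. Hydroperoxide was read by Fe-XO absorbance ratio 573/405 nm.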
# Numbers stand for hits; n = inactive; u = inconclusive; x = not tested or not shown; ! = not confirmed by another sample; [ ] = dose if it differs, or a comment. The list is not random: actives were taken first. Their share in the collection is about 15%. Calls come from the whole dose curve; as a rule, active = well fitted curve in the direction sought with a large enough effect; inconclusive = small, poorly fitted or top-dose-only effect, or another doubt; inactive = no such curve, though single readings can be large; an effect the other way counts as inactive or inconclusive.
SMILES,DT40 TDP1 CPT,RORg inh,ELG1 repair inh,VP16 counter,DT40 TDP1 no CPT,ALOX12 inh
O=C1CCN(S(=O)(=O)c2ccccc2)CCCN(C(=O)C2(c3ccccc3)CC2)CCN1,x,x,x,x,x,n
Cc1ccc[n+](CC(=O)Nc2c(Cl)cc(Cl)cc2Cl)c1,n,13µM,u,n,n,n
Cc1noc(C)c1-c1cc(-c2ccccc2F)cn2cncc12,x,x,x,x,x,n
Cc1ccc(SCCN2CCC(C)CCC2=O)cc1 (centres undefined),n,n,u,n,u,n
O=C(Cc1coc2ccc3ccccc3c12)Nc1nnc(C2CC2)s1,u,u,n,n,23µM,n
COc1ccc(N(C(=O)c2ccn[nH]2)C(C(=O)NC2CCCC2)c2ccc(F)cc2)cc1 (centres undefined),n,n,n,n,n,n
COc1cccc(CN2CCCCC23Cc2ccccc2CNC3=O)n1 (centres undefined),x,x,x,x,x,n[6.33 µM]
CCS(=O)(=O)Nc1ccc(C(=O)N2CC[C@](C)(O)[C@@H](O)C2)cc1,x,x,x,x,x,n
NC(=O)c1ccsc1NC(=O)COC(=O)/C=C/c1ccccc1[N+](=O)[O-],u,x,u,x,16µM,n
COc1cccc(N2CCN(C(=O)c3ccc4nc(N5CCC(C)CC5)sc4c3)CC2)c1,u,12.6µM,u,n,u,n
CCCOc1ccc(NC(=O)COc2ccc(F)cc2)c2cccnc12,x,x,x,x,x,n
Cc1cccc(CNc2ncnc3ccc(-c4ccc5c(c4)OCCO5)cc23)c1,x,x,u,x,x,50.1µM
CN(C)C(=S)NC(=O)C12CC3CC(C)(CC(C)(C3)C1)C2,u,5.01µM,n,22.4µM,u,n
COc1ccc(C2=NOC3(CCN(C(=O)c4ccccc4OC)C3)C2)cc1 (centres undefined),x,x,x,x,x,n
CNC(=O)c1noc([C@@H]2CC(F)(F)CN2Cc2cnn(C(C)C)c2)n1,x,x,x,x,x,n
CCCCCc1n[nH]c2c1CCCC2,n,10µM,u,n,n,n
Cc1cccc(Nc2nc(C)nc3c2oc2ccccc23)c1,16µM,n,u,n,u,u
COc1cccc(-c2cnc([C@@H]3COCCN3Cc3ccc(S(C)(=O)=O)cc3)[nH]2)c1,x,x,x,x,x,n
CCC(CC)C(=O)Nc1cccc(-c2nc3ccccc3s2)c1,21µM,x,x,x,u,n
O=C(N/N=C/c1ccccc1)C(O)c1ccccc1 (centres undefined),n,n[1.91 µM],n,n,n,u
O=C(COCc1nnc(C(=O)Nc2cccc(F)c2)s1)NCCc1ccco1,x,x,x,x,x,n
Cc1ccc(-c2cc(C(=O)OC(C)C(=O)NC(=O)NC3CCCC3)c3ccccc3n2)o1 (centres undefined),x,x,x,x,x,4µM
COc1nc(C(=O)NC2(c3ccccc3)CCC2)cc2ccccc12,x,x,x,x,x,n
COc1ccc(S(=O)(=O)Nc2nc3ccccc3nc2Nc2ccc(C)c(C)c2)cc1,x,x,x,x,x,n
O=C(NC(=S)Nc1cccc(Cl)c1N1CCCCC1)c1ccco1,u,3.98µM,u,7.08µM,u,u
SMILES,DT40 TDP1 CPT,RORg inh,ELG1 repair inh,VP16 counter,DT40 TDP1 no CPT,ALOX12 inh
C[C@@H](C(=O)Nc1ccc2ccccc2c1)[C@@H]1C[C@@]1(C)[C@@H](NS(=O)(=O)c1ccccc1)c1ccccc1,x,n,x,n,x,x
COc1ccc(N2CCN(C(=O)C3CCN(c4nc5ccc(C)cc5[nH]4)CC3)CC2)cc1,10µM,x,x,x,8.2µM,u
CC(C)C(C)NC(=O)COc1ccc(-c2ccccc2)cc1 (centres undefined),18µM,u,n,n,21µM,n
CCOc1ccccc1NC(=O)CC(c1ccc(F)cc1)N1Cc2ccccc2C1=O (centres undefined),16µM,x,x,x,16µM,n
CC1(C)CC(=O)C2=C(C1)OC1=C(C(=O)CC(C)(C)C1)C2c1ccc(-c2ccccc2C(=O)O)o1,x,x,x,x,x,n
CCC(=O)NC(c1cccs1)c1cc([N+](=O)[O-])c2cccnc2c1O (centres undefined),21µM,3.2µM,n,5µM,u,3.5µM
CCN1c2cc(C(=O)NCc3cccc(Br)c3)ccc2C(=O)N2CCCCC21 (centres undefined),x,x,x,x,x,n
CCCc1nnc([C@H]2CCN(C3CCN(C(C)=O)CC3)C2)o1,x,x,x,x,x,n
CC(C)(C)CN1CCN(CC#Cc2ccccc2)CC1CCO (centres undefined),u,n,n,n,10.3µM,n
Fc1ccc(C2Cn3nnc(-c4nc(-c5cccc(C(F)(F)F)c5)no4)c3CO2)cc1 (centres undefined),x,x,x,x,x,n
CC(=O)NCC1COc2ccccc2O1 (centres undefined),n,n,n,n,n,n
Nc1cc(-c2ccccc2)ccc1O,n,u,8.2µM!,u,u,u
CN1CC(=O)N(C2CCNCC2)Cc2c1ncnc2N1CCC(N2CCOCC2)CC1,x,x,x,x,x,n[6.33 µM]
CCCC(=O)Nc1ccc(C(=O)N/N=C/c2ccc([N+](=O)[O-])o2)cc1,15µM,n,u,u,9.2µM,n
O=C(c1ccc2ccccc2c1)C1CCCN(C(=O)c2noc3c2CCCC3)C1 (centres undefined),u,n,u,n,u,n
COCCCNC(=O)C1CCN(Cc2cc3ccccc3n2Cc2ccccc2C)CC1,u,x,x,x,u,n
Cc1ccc(C)c(OCC(=O)NCc2cccs2)c1,x,x,x,x,x,n
Cc1onc(-c2ccccc2)c1-c1ccnn1S(=O)(=O)c1ccc(Cl)cc1,n,n,u,n,n,n
Cc1ccc(-c2csc3nc(C)n(-n4c(C)ccc4C)c(=O)c23)o1,21µM,n,n,u,21µM,n
COC(=O)N1C(=O)[C@@](c2ccccc2)(C2CCCC2)N1C(=O)OC,15µM,11µM,n,n,16µM,n
CC(C)(C)c1nc(Cn2c(=O)c(C#N)cn(C3CC3)c2=O)no1,x,x,x,x,x,n
Cc1cccc(N2CCN(C(=O)CNC(=O)c3ccccc3)CC2)c1C,n,n,n,n,u,n
COc1ccc2[nH]c3c(c2c1)CCNC3C1CC=C(C)CC1 (centres undefined),9.2µM,n,n,n,6.51µM,u
COc1ccc(OC)c(/C=N/NC(=S)NCCc2ccccc2)c1,u,40µM,u,11µM,u,45µM
CCC(Sc1nc2ncccc2[nH]1)C(=O)Nc1cccc(OC)c1 (centres undefined),u,x,x,x,u,n
SMILES,DT40 TDP1 CPT,RORg inh,ELG1 repair inh,VP16 counter,DT40 TDP1 no CPT,ALOX12 inh
O[C@@H]1C[C@@H](c2nc(-c3ccc(OC(F)(F)F)cc3)no2)N(C2CCOCC2)C1,x,x,x,x,x,n
CCCCNC(=O)c1cnn2c(C)c(Cc3c(F)cccc3Cl)c(C)nc12,7.3µM,x,x,x,3.7µM,n
COc1ccc(C(=O)N(CN2CCCC2=O)c2ccc(C)cc2)cc1,u,n,n,n,14.6µM,n
CCOc1ccccc1CNCc1c(C(=O)O)n(Cc2ccc(F)cc2)c2cc(C)ccc12,13µM,x,x,x,5.8µM,n
O=C(Cc1ccc(Cl)cc1)Nc1cc(S(=O)(=O)N2CCOCC2)ccc1N1CCCC1,n,u,n,n,u,n
O=C1NC(=NC2CCCCC2)C2(CCN(Cc3ccccc3)C2)N1c1cc(F)cc(F)c1 (centres undefined),x,x,x,x,x,n[6.33 µM]
